Results filed as inconclusive are left out. Values without a mark were called inactive. Active and inactive are the calls of the source. Calls follow the shape of the dose curve; as a rule, active = well fitted cell-killing curve with a large enough effect; inconclusive = small, poorly fitted or top-dose-only effect, or effect the other way; inactive = flat fitted curve, though single readings scatter. *1 amine or outer side, *2 acyl side, *3 side chain or, on linkers, in order; H or OH if unused. Where a SMILES comes first, the peptide text is derived from it. [ ]: non-standard residue; d: D form. X4 = CC(C)=CCc1cc(C(O)C(N[*:1])C(=O)[*:2])ccc1O
System: Hek293T
Test: Primary qHTS to identify gynecologic anti-cancer compounds using libraries of approved drugs and bioactive compounds (AID 1345084); also: nearly all actives have a fitted effect of over 55% in size
Details: Gynecologic cancer cell panel viability, ATPlite luminescence, 48 h, control line for the selectivity index; series mostly up to 57.5 µM; activity change, negative = cytotoxicity: at the top concentration
Outline: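 Cell viability after 48 h drug treatment, ATPlite luminescence readout; five doses.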
% is scaled to controls: 0 for no effect and ±100 for the full control effect; potency is read from the fitted curve at half-maximal effect.

| SMILES | activity change, negative = cytotoxicity | Potency |
| --- | --- | --- |
| Cn1nnc(-c2ccc(-c3ccc(N4C[C@H](CO)OC4=O)cc3F)cn2)n1 | -13.7% | – |
| CC(=O)OC1CC2C3(C)CCC(OC(=O)CC(=O)O)C(C)(C)C3CCC2(C)C2(C)CCC(C3(C)CCC(=O)O3)C12 (stereo not given) | 5.27% [at 25.3 µM] | – |
| COc1cc(O)cc(/C=C/c2ccc(O[C@@H]3O[C@H](CO)[C@@H](O)[C@H](O)[C@H]3O)cc2)c1 | -8.57% [at 25.3 µM] | – |
| O=S(=O)(c1ccccc1)c1cnc2c(N3CCNCC3)cccc2c1 | -1.95% | – |
| CC(C)c1cc(C(=O)N2CC[C@H](NC(=O)C3CC3)C2)n[nH]1 | 5.97% | – |
| CC(=O)OC1C(O)CC2(C)C(CCC(C)C23Cc2c(O)cc(CO)c(C=O)c2O3)C1(C)C (stereo not given) | 6.14% [at 25.3 µM] | – |
| COC(=O)CC(C)(O)CC(=O)OCc1ccc(O[C@@H]2O[C@H](CO)[C@@H](O)[C@H](O)[C@H]2O)cc1 (stereo not given in full) | 2.88% [at 25.3 µM] | – |
| CC(Cc1cc2c(c(C(N)=O)c1)N(CCCO)CC2)NCCOc1ccccc1OCC(F)(F)F (stereo not given) | -19.3% | – |
| O=C1CCC=CC1(O)C(=O)OCc1ccccc1O[C@@H]1O[C@H](CO)[C@@H](O)[C@H](O)[C@H]1O (stereo not given in full) | -2.8% [at 25.3 µM] | – |
| C=C1C(O)CC2C(C(=O)O)=COC(O[C@@H]3O[C@H](COC(=O)/C=C/c4ccc(O)cc4)[C@@H](O)[C@H](O)[C@H]3O)C12 (stereo not given in full) | -1.35% [at 25.3 µM] | – |
| O=C(OC1C=C(CO)C2C(OC3OC(CO)C(O)C(O)C3O)OC=CC12)c1ccc(O)cc1 (stereo not given) | -4.51% [at 25.3 µM] | – |
| COC(=O)CC(O)CC(O)/C=C/c1c(C)ccc2c1C(O)CC(C)C2 (stereo not given) | 7.22% [at 38.5 µM] | – |
| COc1cc(O)c2c(c1)C1=C[C@H](O)[C@@H](O)C[C@]1(C)OC2=O | -11.3% | – |
| CC(C)c1ccc(CO)cc1O[C@@H]1O[C@H](CO)[C@@H](O)[C@H](O)[C@H]1O | 4.03% [at 38.5 µM] | – |
| CC(=O)O[C@@H]1[C@H](O)[C@@H](O[C@@H]2O[C@@H](C)[C@H](O[C@@H]3OC[C@@H](O)[C@H](O[C@@H]4OC[C@@H](O)[C@H](O)[C@H]4O)[C@H]3O)[C@@H](O[C@@H]3O[C@H](CO)[C@@H](O)[C@H](O)[C@H]3O)[C@H]2O)[C@H](OC(=O)[C@]23CCC(C)(C)C[C@H]2C2=CCC4[C@@]5(C)CC[C@H](O[C@@H]6O[C@H](C(=O)O)[C@@H](O)[C@H](O[C@@H]7OC[C@@H](O)[C@H](O)[C@H]7O)[C@H]6O[C@@H]6O[C@H](CO)[C@H](O)[C@H](O)[C@H]6O)[C@@](C)(C=O)C5CC[C@@]4(C)[C@]2(C)CC3)O[C@@H]1C (stereo not given in full) | -2.1% [at 6.55 µM] | – |
| C/C=C(\C)C(=O)O[C@@H]1CC2[C@@H](CC=C3C[C@@H](O[C@H]4C[C@H](OC)[C@H](O[C@H]5C[C@H](OC)[C@H](O[C@@H]6O[C@H](C)[C@@H](O[C@H]7C[C@H](OC)[C@H](O[C@@H]8O[C@H](CO)[C@@H](O)[C@H](O)[C@H]8O)[C@@H](C)O7)[C@H](OC)[C@H]6O)[C@@H](C)O5)[C@@H](C)O4)CC[C@@]32C)[C@@]2(O)CC[C@H](C(C)=O)[C@@]12C (stereo not given in full) | -2.04% [at 6.55 µM] | – |
| C=C(CCC1=C(C)[C@H]2[C@H](CC3[C@@H]4CC=C5C[C@@H](O)C[C@@H](O)[C@]5(C)C4[C@H](O)C[C@@]32C)O1)CO[C@@H]1O[C@H](CO)[C@@H](O)[C@H](O)[C@H]1O (stereo not given in full) | – | 3.16 µM (active) |
| C[C@@H]1CC[C@@]2(OC1)O[C@H]1C[C@H]3[C@@H]4CC=C5C[C@@H](O)CC[C@]5(C)[C@H]4CC[C@]3(C)[C@H]1[C@@H]2C | 0.0335% [at 25.3 µM] | – |
| COC1=CC(=O)CC(C)C12Oc1cc(OC)cc(O)c1C2=O (stereo not given) | -9.9% | – |
| CC(C)(C)NS(=O)(=O)c1cncc(-c2cc(F)c3nc(N)nn3c2)c1 | 7.02% | – |
| CC(C)=CCc1cc(C(O)C2NC(=O)CNC(=O)C(Cc3c[nH]c4ccccc34)NC(=O)C3CCCN3C(=O)CNC(=O)C(C(C)C)NC(=O)CNC2=O)ccc1O (stereo not given) (cyclo(G[X4]GVGPW); configuration not given here) | -0.92% [at 11.6 µM] | – |
| Cc1cc(N2CCN([C@@H]3CN[C@H](C(=O)N4CCSC4)C3)CC2)n(-c2ccccc2)n1 | -18.8% | – |
| CC(=O)N1CCN(Cc2ccc([C@H](C)Nc3nccc(N4C(=O)OC[C@@H]4C(C)C)n3)cc2)CC1 | -0.333% | – |
| C/C(=C\CCC(C)CCO)C(=O)OC1(C)CCC2C(C(=O)O)=COC(OC3OC(CO)C(O)C(O)C3O)C21 (stereo not given) | -29.8% [at 25.3 µM] | – |
| Cc1cc(C(N)=O)ccc1-n1c(CCC(=O)O)ccc1-c1ccc(-n2ccnc2)cc1 | 20.9% | – |
